Records with an inconclusive call do not appear. Where a call stands in place of a potency, no number is given. Calls of active or inactive are those of the source. Calls follow the shape of the dose curve; as a rule, active = well fitted activation curve with a large enough effect; inconclusive = small, poorly fitted or top-dose-only effect; inactive = flat fitted curve, though single readings scatter.
assay: Cell viability assay for measurement of the protective activity of small molecules against cell death caused by Zika virus infection in human astrocytoma cells; conditions: SNB-19 Zika virus cytoprotection, ATP luminescence, 72 h; series mostly up to 46.1 µM
Method in brief: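 SNB-19 astrocytoma cells pre-treated with compounds for 1 h, then infected with ZIKV at 2 FFU/cell and incubated 72 h at 37 C. Viability read as ATP luminescence; percent inhibition of virus-induced viability loss calculated.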

Row | Compound | Potency
1 | O=C(Nc1ncc([N+](=O)[O-])s1)c1cccs1 | inactive
2 | C[C@@H]1CCN(C(=O)CC#N)C[C@H]1N(C)c1ncnc2[nH]ccc12 | inactive
3 | CC(C)(C)OC(=O)CN(Cc1ccc(Cl)cc1)Cc1ccc([N+](=O)[O-])s1 | 35.5 µM (active)
4 | O=C(O)c1cc([N+](=O)[O-])ccc1NCCCc1ccccc1 | inactive
5 | COc1cc(NC(C)CCCN)c2ncccc2c1 (centres undefined) | 17.3 µM (active)
6 | COc1cc2nc(-c3ccc(N4CCN(C)CC4)cc3)nc(NCCN3CCOCC3)c2cc1OC | 1.95 µM (active)
7 | COc1ccc(C=CC(=O)Nc2ccccc2C(=O)O)cc1OC | inactive
8 | Oc1cc(O)cc(/C=C/c2ccc(O)c(O)c2)c1 | inactive
9 | O=C1C[C@@H](c2ccc(O)cc2)Oc2cc(O)cc(O)c21 | inactive
10 | Nc1ccc(-c2ccc3ccccc3n2)cc1 | inactive
11 | CCCCCCOc1ccccc1C(N)=O | inactive
12 | COc1ccc2nc(NC(=O)Nc3ccccc3)sc2c1 | inactive
13 | CC(=NNC(=S)N1CCC1)c1ccccn1 | 0.69 µM (active)
14 | CC(C(=O)O)c1ccc(C(=O)c2cccs2)cc1 (centres undefined) | inactive
15 | Nc1ccc2c(c1)CN1C(=O)c3ccccc3C1=N2 | inactive
16 | O=C1c2ccccc2-[n+]2ccc3c([nH]c4ccccc43)c21 | inactive
17 | Cc1ccc2c(n1)Oc1ccc(C(C)C(=O)OCC(=O)N(C)C)cc1C2 (centres undefined) | inactive

Row | Compound | Potency
18 | CCCCCCCCCCCC(=O)[O][Sn]([CH2]CCC)([CH2]CCC)[O]C(=O)CCCCCCCCCCC | inactive
19 | CCCS(=O)c1ccc2nc(NC(=O)OC)[nH]c2c1 (centres undefined) | inactive
20 | O=C1NC(=O)C(=Cc2ccc(-c3ccc(F)cc3)o2)S1 | inactive
21 | Nc1ncnc2c1ncn2[C@@H]1O[C@@H](CO)[C@H](O)[C@H]1O | inactive
22 | O=c1cc(-c2ccccc2)oc2cc(O)cc(O)c12 | inactive
23 | CC(=O)OC(C)OC(=O)C(C)c1ccc(-c2ccccc2)c(F)c1 (centres undefined) | inactive
24 | Nc1nc2ccc([N+](=O)[O-])cc2s1 | inactive
25 | COc1ccc(-c2coc3cc(O)ccc3c2=O)cc1 | inactive
26 | O=c1oc2cc(O)ccc2s1 | inactive
27 | c1ccc(CCNc2nc(-c3ccccc3)cs2)cc1 | inactive
28 | COc1cc2nc(N3CCN(C(=O)C4CCCO4)CC3)nc(N)c2cc1OC (centres undefined) | inactive
29 | C[C@@H](O[C@H]1OCCN(Cc2n[nH]c(=O)[nH]2)[C@@H]1c1ccc(F)cc1)c1cc(C(F)(F)F)cc(C(F)(F)F)c1 | inactive
30 | COc1ccc(-c2cc(=S)ss2)cc1 | inactive
31 | CC(C(=O)O)c1ccc(-c2ccccc2)c(F)c1 (centres undefined) | inactive
32 | O=C(O)Cc1ccc(-c2ccccc2)cc1 | inactive
33 | O=C(C=CC=Cc1ccc2c(c1)OCO2)N1CCCCC1 | inactive
34 | Cc1c(NC(=O)c2ccc(C(C)(C)C)cc2)cccc1-c1cn(C)c(=O)c(Nc2ccc(C(=O)N3CCOCC3)cc2)n1 | 21.8 µM (active)

Reference: PubChem BioAssay AID1224854 (National Center for Advancing Translational Sciences (NCATS), 2016)
